Several values for one entry are separate records, joined by “and”; a condition that tells them apart may be missing. Equal entries are not always repeated. Activity calls are given as the source filed them. Rule for the calls: active = hit-call score of the fitted dose curve at least 0.9, where 1 is the maximum; inactive = score below 0.9.

The term AC50 denotes the concentration giving half of the maximal activity seen.

Read-out in the experiment: Cytochrome P450 4A22 (Homo sapiens) (UniProt Q5TCH4)
Briefly: LTEA_HepaRG_CYP4A22: Life Technologies and Expression Analysis (LTEA) Assay for Cytochrome P450 4A22 (CYP4A22) using HepaRG (AID 2283495). The settings on record: mRNA level, 48 h; actives raise or lower the signal. The protocol:
LTEA_HepaRG is a cell based, multiplexed-readout assay that uses HepaRG, a human liver cell line, with measurements taken at 48 hours after chemical dosing on a 96-well plate.LTEA_HepaRG_CYP4A22 is one of 102 assay component(s) measured in the LTEA HepaRG cell culture assay. It is a marker of NR mediated metabolism.Data from the assay component LTEA_HepaRG_CYP4A22 was analyzed into 1 endpoint. This assay endpoint, LTEA_HepaRG_CYP4A22, was analyzed with bidirectional fitting relative to DMSO as the negative control and baseline of activity. Using a type of inducible reporter, measures of mRNA induction for gain or loss-of-signal activity can be used to understand regulation of transcription factor activity. To generalize the intended target to other relatable targets, this assay endpoint is annotated to the cyp intended target family, where the subfamily is xenobiotic metabolism.
A total of 1060 chemcials from the ToxCast library were tested in eight-point concentration-response experiments. Cell culture and cytotoxicity assays were conducted at Thermo Fisher Scientific's Custom Services facility (Madison, WI). A single lot of human HepaRG cells (Thermo Fisher Scientific, Frederick, MD) was used for the cell culture experiments. 96-well format collagen type I coated plates of human HepaRG cells were prepared using established methods. Briefly, cryopreserved HepaRG cells were thawed, plated at a density of approximately 100,000 cells/well in HepaRG Thaw, Plate, and General Purpose media (HPRG770, Thermo Fisher Scientific), and incubated for 48 hours. 0.5% DMSO was selected as vehicle control to balance the requisite need of DMSO in HepaRG cultures to maintain differentiation (for example, baseline metabolism, proportions of hepatocytes vs. cholangiocytes), while enabling further hepatic receptor pathway activation (for example, PXR and CAR) in response to chemical exposure. 48 hours after plating, the culture medium was replaced with HepaRG Serum-Free Incudtion Media. Cells were exposed to each test chemical in duplicate and maintained in CO2 incubators for another 48 hours. Chemical plates were thawed to room temperature and 200x concentrations of treatment groups were prepared. 8-point conentration-reponse curves were made with the highest exposure at 100 uM, followed by half-log dilutions, all in 0.5% DMSO. Each test plate contained variouse controls, induction positive controls (1mM phenobarbital), cytotoxicity positive controls ([…] aflatoxin B1), vehicle controls (0.5% DMSO), and total lysis controls (0.5% DMSO). Cell morphology images were taken using an Essen IncuCyte FLR automated microscope, with six 96-well plates imaged in about 24 minutes. Images were captured and exported and JPEG files. Spent culture media was transfered to black-well plates for the LDH assay, and remaining media was sorted at -80 C for later use. Cells were treated with RLT buffer and frozen until shipped for gene expression analysis. Total RNA was isolated from the cell suspension in 75 uL of Buffer RLT (Qiagen, Germantown, MD 20874) by Quintiles/Expression Analysis (Durham, NC) using a custom isolation procedure. Total RNA from each plate well was transferred to a preamplification plate. Fluidigm's 96.96 Dynamic ArrayTM (Fluidigm, Amsterdam, the Netherlands) technology was used for gene expression analyses by quantitative reverse transcription polymerase chain reaction (qRT-PCR, performed by Quintiles/Expression Analysis, Durham, NC)89. Standard TaqManTM Assays (Applied Biosystems/ThermoFisher Scientific, Foster City, CA) were used to assess the expression of 93 genes selected based on their selectivity and sensitivity to important hepatic receptors known to be modulated by environmental chemicals; importance in human hepatocyte functionality; and hepatotoxicity. […]
As to `CN(C)N=O`, the compound was called inactive.
Regarding `Cc1ccccc1N`, the compound was called inactive.
Same read-out and setting: as for `NC(=O)O`, the entry is “inactive”.
Consider `CCOP(=S)(OCC)Oc1nc(Cl)c(Cl)cc1Cl`, for which the compound was called inactive.
On to `CC(C)(C)CC(C)(C)c1ccc(O)cc1`, for which the AC50 was 50 µM (active).
For `ClCC(Cl)CCl`, the outcome was inactive.
For `O=c1[nH]c(=O)[nH]c(=O)[nH]1`, the result was inactive.
As for `O=C(Nc1ccc2[nH]ccc2c1)c1cc2cc(F)ccc2n1Cc1cccc(F)c1`, the AC50 is 22.3 µM (active).
Regarding `COc1cc(-c2ccc(N)c(OC)c2)ccc1N`, the AC50 is 38.3 µM (active) and 50 µM (active).
Still for that read-out and setting: as for `O=C1C2(Cl)C3(Cl)C4(Cl)C(Cl)(Cl)C5(Cl)C3(Cl)C1(Cl)C5(Cl)C24Cl` (stereo unspecified), the figure is 24.1 µM (active).
As for `C=CC(=O)OCCCCCC(C)C`, the result was inactive.
Consider `CCN1CCC2(CC1)COc1cc3c(cc12)N(C(=O)c1ccc(-c2ccc(-c4nnc(C)o4)cc2C)cc1)CC3`, for which the result was inactive.
For the compound `C[C@]12CCC(=O)C[C@@H]1CC[C@@H]1[C@@H]2CC[C@]2(C)[C@@H](O)CC[C@@H]12`, the AC50 is 28.8 µM (active).
For the compound `O=C(O)C(F)(F)C(F)(F)C(F)(F)C(F)(F)C(F)(F)C(F)(F)F`, the AC50 is 21.4 µM (active).
Consider `CCC(=O)C(CC(C)N(C)C)(c1ccccc1)c1ccccc1` (stereo unspecified), for which the outcome was inactive.
For `O=C(O)C(F)(F)C(F)(F)C(F)(F)C(F)(F)C(F)(F)C(F)(F)C(F)(F)C(F)(F)C(F)(F)C(F)(F)F`, the compound was called inactive.
On to `CC(C)(OO)c1ccccc1`, for which the compound was classed as inactive.
Regarding `CCC(C)(C)c1ccc(O)c(C(C)(C)CC)c1`, the result was inactive.
For the compound `Cn1sc(Cl)cc1=O`, the result was inactive.
For the compound `CCOP(=S)(OCC)SCSP(=S)(OCC)OCC`, the AC50 was 0.0742 µM (active).
For `Oc1cccc2cccnc12`, the compound was called inactive.
With `CC(C)(c1ccccc1)c1ccc(O)c(C(C)(C)c2ccccc2)c1`, the AC50 was 70.4 µM (active).
`O=C(O)C(Cl)(Cl)Cl`: the compound was classed as inactive.
In the case of `ClC1(Cl)C2(Cl)C3(Cl)C4(Cl)C(Cl)(Cl)C5(Cl)C3(Cl)C1(Cl)C5(Cl)C24Cl` (stereo unspecified), the compound was classed as inactive.
Consider `O=[N+]([O-])c1ccc(O)c([N+](=O)[O-])c1`, for which the AC50 was 27.8 µM (active).
For the compound `CC(C)(C)c1cc(O)ccc1O`, the result was inactive.

The record behind these values is PubChem BioAssay (EPA / NIEHS).
